DAX1 inh-1: DAX1 (NR0B1) inhibitors, primary screen, cell-based, HEK293, Gal4-DAX1, luciferase luminescence. Nuclear receptor subfamily 0 group B member 1 (Homo sapiens), P51843. HEK293 Gal4-DAX1 luciferase reporter. inhibition, % at 6.75 µM. 340,000 compounds, 0.99% hits. AID 504766, 2011;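 active = inhibition above the mean over all tested compounds plus 3 SD, cut at about 4.2% in these data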;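 also: 0% = DAX1-transfected cells with DMSO and 100% = empty-vector control cells with DMSO; inhibition shows as a rise in luminescence from relieved DAX1 repression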
Target sequence (P51843 207-470 limits assumed): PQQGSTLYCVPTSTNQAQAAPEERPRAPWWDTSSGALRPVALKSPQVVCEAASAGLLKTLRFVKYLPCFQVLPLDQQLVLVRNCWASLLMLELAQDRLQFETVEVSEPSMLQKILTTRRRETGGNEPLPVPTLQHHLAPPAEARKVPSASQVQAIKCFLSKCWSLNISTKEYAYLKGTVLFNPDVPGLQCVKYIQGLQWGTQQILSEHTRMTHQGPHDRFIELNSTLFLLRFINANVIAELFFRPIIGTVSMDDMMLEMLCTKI
ssDAF-12 act: S. stercoralis DAF-12 nuclear receptor activators, primary screen, cell-based, luminescence, HEK293, GRIP1 co-expression, lit1-tk-luc | Nuclear hormone receptor DAF-12 (Strongyloides stercoralis) | HEK293 ssDAF-12/GRIP1 lit1-tk-luc reporter; % of 3 µM dafachronic acid response | activation, % at 6.8 µM | 370,000 compounds, 1% hits;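 active = activation above the mean over all tested compounds plus 3 SD, cut at about 0.9% in these data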;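 also: 0% = DMSO-only wells and 100% = 3 µM delta7-dafachronic acid wells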
SMARCA2 activ: SMARCA2 (BRM) function activators, primary screen, cell-based, luminescence, high throughput; MG213 cells, MMTV-luciferase reporter, dexamethasone, overnight; activation, % at 9.1 µM; 370,000 compounds, 1% hits; in the data active = activation above about 7.8%;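 also: 0% = vehicle wells and 100% = reference activator wells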
DAX1 inh-2: DAX1 (NR0B1) inhibitors on StAR promoter, primary screen, cell-based, luminescence, SF-1 (NR5A1), full-length DAX-1 | HEK293T StAR-luciferase reporter, SF-1/DAX-1 repression relief | inhibition, % at 6.8 µM | 370,000 compounds, 1.1% hits | AID 652010, 2013;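 active = inhibition above the mean over all tested compounds plus 3 SD, cut at about 3.6% in these data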;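 also: 0% = DAX-1 cells with DMSO and 100% = cells lacking DAX-1 with DMSO; higher inhibition means more luminescence from relief of DAX-1 repression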
hgDAF12 agonist: H. glycines DAF-12 receptor agonists, primary screen, cell-based, luminescence, HEK293, GAL4 fusion, UAS-luciferase. Nuclear hormone receptor DAF-12 (Heterodera glycines), GAL4 fusion. HEK293 GAL4-hgDAF12 UAS-luciferase reporter, agonist luminescence; normalized to butyrate control. activation, % at 6.8 µM. 370,000 compounds, 1.8% hits. AID 687014, 2013;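 active = activation above a cutoff set at the mean of all screened compounds plus 3 SD, cut at about 10% in these data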;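 also: 0% = DMSO wells and 100% = sodium butyrate wells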
hcDAF-12 act: H. contortus DAF-12 nuclear receptor activators, primary screen, cell-based, luminescence, HEK293, lit1-tk-luc reporter; activation, % at 6.8 µM; 370,000 compounds, 1.4% hits; HEK293 hcDAF-12 lit1-tk-luc reporter; 0% DMSO, 100% Δ7-dafachronic acid;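 active = activation above the mean of all tested compounds plus 3 SD, cut at about 5.5% in these data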;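 also: 100% = response to 3 µM Δ7-dafachronic acid high control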
hgDAF12 ag: H. glycines DAF-12 receptor agonists, confirmation, cell-based, luminescence, HEK293, GAL4-LBD fusion | shares compounds with hgDAF12 agonist | HEK293 GAL4-hgDAF12 luciferase reporter, agonist mode; percent of butyrate response | activation, % at 6.8 µM | 3,300 compounds, 80% hits;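 active = mean activation over triplicate wells above the hit cutoff derived from the earlier primary screen, cut at about 11% in these data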;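 also: 0% = DMSO low control and 100% = 2 mM sodium butyrate high control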
LXR ag 2: LXR agonists, Gal4 luciferase reporter, confirmation, counter-screen for hgDAF-12 agonist project, cell-based, luminescence, HEK293, H. glycines campaign | shares compounds with hgDAF12 agonist | 24 h | activation, % at 6.8 µM | 3,300 tested, under 10 active | AID 743051, 2013;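 active = mean activation of the triplicate above a set limit carried over from the primary screen, none filed active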
Target sequence (P55055 whole entry, looked up, the tested form may be a part): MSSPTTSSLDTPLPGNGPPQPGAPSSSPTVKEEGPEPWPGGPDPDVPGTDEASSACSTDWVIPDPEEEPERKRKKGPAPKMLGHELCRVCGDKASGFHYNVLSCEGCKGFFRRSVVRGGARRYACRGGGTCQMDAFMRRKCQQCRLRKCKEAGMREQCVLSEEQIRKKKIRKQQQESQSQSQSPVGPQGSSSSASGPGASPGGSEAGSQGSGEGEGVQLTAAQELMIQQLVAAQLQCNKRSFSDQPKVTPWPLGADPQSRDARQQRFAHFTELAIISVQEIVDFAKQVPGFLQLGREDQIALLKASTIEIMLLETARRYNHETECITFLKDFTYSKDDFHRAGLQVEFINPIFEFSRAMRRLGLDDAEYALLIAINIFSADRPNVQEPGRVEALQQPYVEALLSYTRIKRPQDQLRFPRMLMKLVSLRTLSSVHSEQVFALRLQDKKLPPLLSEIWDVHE
The depositor's hits bear a star; nt = no result given. This is a sample that favours compounds with a hit; in the whole collection about 4.8% have one here.

SMILES | DAX1 inh-1 | ssDAF-12 act | SMARCA2 activ | DAX1 inh-2 | hgDAF12 agonist | hcDAF-12 act | hgDAF12 ag | LXR ag 2
Cc1ccc(SCCN2CCC(C)CCC2=O)cc1 (configuration not stated) | 1.8 | 0.2 | 6.9 | 1.8 | 14.4* | 3.5 | 17.3* | 0.6
CC(C)(C)C(=O)OC12CCCN(C1)/C(=C/c1ccc(Cl)cc1)C2 (configuration not stated) | nt | -1.0 | -4.7 | 1.3 | -1.4 | 1.6 | nt | nt
Nc1nc2c(ncn2[C@@H]2O[C@H](C(=O)N[C@@H](Cc3ccccc3)C(=O)NCc3ccc4c(c3)OCO4)[C@@H](O)[C@H]2O)c(=O)[nH]1 | nt | -0.6 | -4.8 | -0.8 | -4.8 | -0.4 | nt | nt
Cc1ccc(C(=O)OCC(=O)NCc2cccs2)c(C)c1 | 0.5 | -0.8 | 1.1 | 0.9 | 14.5* | -1.6 | 5.5 | 0.2
O=C(Nc1ccc(Cl)cc1)c1ccc2c(c1)OCO2 | 2.8 | -0.1 | 0.7 | 2.8 | 13.3* | 5.6* | 20.1* | 1.1
CC(=O)CSc1nc2ccccc2s1 | 0.8 | -0.1 | -0.5 | 0.1 | 3.7 | -0.8 | nt | nt
COc1cc(/C=N/NC(=O)CCC(=O)Nc2ccc(F)cc2)ccc1O | 0.6 | -1.2 | -1.5 | -0.3 | 23.9* | 0.2 | -0.4 | 0.1
Cc1cccc(NC(=S)NNC(=O)c2csc(C(C)C)c2)c1 | 2.9 | -1.0 | -0.5 | 1.2 | 8.0 | 2.0 | nt | nt
O=c1c2ccccc2oc2ccc(NCCCN3CCOCC3)cc12 | 3.0 | -0.7 | 6.0 | 2.7 | 13.4* | 3.2 | 15.7* | 0.7
C(/CCc1ccccc1)=N\Nc1nc2ccccc2[nH]1 | 1.5 | 0.6 | 7.4 | 0.8 | 7.7 | 5.0 | nt | nt
O=C(/C=C/c1ccccc1)NCCC1=CCCCC1 | 0.5 | -1.1 | 6.4 | 1.9 | 14.1* | -1.3 | 12.0* | 0.7
Brc1c(-c2ccc3c(c2)OCO3)nc2ncccn12 | 0.2 | -0.7 | 4.4 | 0.9 | 9.3 | 1.3 | nt | nt
Cc1occc1C(=O)N/N=C/c1cccc2ccccc12 | 0.2 | 1.0* | 2.6 | 1.8 | 21.1* | 5.8* | 14.2* | 0.5
CCCCn1ccnc1C(=O)c1cc(S(=O)(=O)N2CCOCC2)ccc1C | -2.1 | -2.0 | -4.7 | -1.3 | -3.8 | -3.7 | nt | nt
CC(C)CN1C(=O)[C@]2(CC(=O)N(C)C2c2ccccc2)c2cc(-n3cc(-c4ccccc4)nn3)ccc21 (some centres not stated) | nt | -1.9 | -5.9 | -1.7 | -0.3 | -3.2 | nt | nt
O=C(Nc1ccc2c(c1)CCC2)c1cccs1 | 0.7 | 1.2* | 0.8 | 3.4 | 15.9* | 2.7 | 17.3* | 0.7
Cc1ccc(NC(=O)c2ccc(Cl)c(N3C(=O)C=CC3=O)c2)cc1 | 2.6 | 0.5 | 5.3 | 3.8* | 13.5* | 3.4 | -0.1 | 0.0
Cc1cccc(NC(=S)NNC(=O)c2sccc2C)c1 | 3.2 | -0.3 | 2.9 | 2.0 | 13.2* | 2.8 | 6.2 | 0.2
O=C(CN1C(=O)NC2(CCc3ccccc32)C1=O)c1ccc(Cl)cc1 (configuration not stated) | 0.5 | -1.0 | -0.5 | 1.0 | 0.9 | -0.6 | nt | nt
OCc1ccc(N=Nc2ccccc2)cc1 | 2.9 | -0.3 | 3.3 | 2.1 | 13.4* | 2.7 | 16.9* | 0.8
COc1ccc(C(=O)NC(=S)N2CCCc3ccccc32)cc1OC | -0.5 | -1.0 | -4.2 | 0.3 | -3.6 | -0.1 | nt | nt
COc1ccccc1N1CCN(c2ccc([N+](=O)[O-])cn2)CC1 | 1.6 | -1.9 | 0.1 | 0.0 | -1.2 | -1.7 | nt | nt
O=[N+]([O-])c1ccc(CSc2nnc(-c3cccc(Cl)c3)n2Cc2ccco2)cc1 | nt | -1.9 | -7.0 | -2.9 | -1.2 | -4.7 | nt | nt
CSc1cccc(NC(=O)c2cnn3ccccc23)c1 | 1.6 | 1.7* | 4.7 | 2.3 | 17.6* | 4.8 | 19.8* | 0.8
O=C(N/N=C/C(Cl)=C\c1ccccc1)c1cnccn1 | 0.2 | -0.6 | 0.3 | 0.0 | 3.9 | 0.5 | nt | nt
SMILES | DAX1 inh-1 | ssDAF-12 act | SMARCA2 activ | DAX1 inh-2 | hgDAF12 agonist | hcDAF-12 act | hgDAF12 ag | LXR ag 2
COc1ccc(N2C(=O)CCC2=O)c(OC)c1 | 0.6 | -0.8 | -5.5 | 0.9 | 13.4* | 0.7 | 0.1 | 0.0
COc1ccc(-c2ccc(C(=O)Nc3ccc(Cl)cc3)c3occc23)c(C)c1 | nt | -0.8 | 3.8 | 2.0 | 17.6* | -0.4 | 7.9 | 0.4
Cc1ccc(NC(=O)c2ccccc2)cc1 | 1.9 | 0.5 | 3.9 | 1.6 | 13.7* | 2.7 | 16.6* | 0.8
O=C(c1ccc(Cl)s1)N1CCCC1 | 2.5 | -0.2 | -1.0 | -0.3 | -1.6 | -0.3 | nt | nt
Cc1nn2c(-c3ccc(F)cc3)ccnc2c1Cl | 0.8 | -0.7 | -2.2 | 0.1 | -1.3 | -0.8 | nt | nt
O=C(CC1NCCc2ccccc21)Nc1ccc(Oc2ccccc2)cc1 (configuration not stated) | -0.5 | -1.0 | 0.5 | 0.2 | -1.3 | -1.7 | nt | nt
O=C(Nc1ncccc1O)c1ccc(S(=O)(=O)NCc2ccco2)cc1 | 3.9 | -0.3 | -0.6 | 4.3* | 21.3* | 0.1 | 20.2* | 0.1
CCC(=O)Nc1nnc(CCc2ccccc2)s1 | -0.3 | -1.8 | -0.3 | -0.2 | -0.4 | 0.0 | nt | nt
CN(Cc1ccc(F)cc1)C(=O)CCc1nnc(-c2ccccc2)o1 | 1.5 | 0.2 | 1.6 | 0.3 | 7.6 | 1.8 | nt | nt
CC(C)n1c(-c2ccc(N(C)C)cc2)nc2ccccc21 | 0.7 | 0.6 | 3.0 | 3.2 | 16.4* | 5.8* | 6.9 | 0.3
c1ccc(-n2nc3c(ccc4cnnc43)[nH]2)cc1 | 1.3 | 0.9 | 4.0 | 2.0 | 18.8* | 5.7* | 12.3* | 0.6
CCc1ccc(OCC(=O)O/N=C(\N)c2ccncc2)cc1 | 1.0 | -0.9 | 3.1 | 1.3 | 2.0 | 0.4 | nt | nt
Cc1ccccc1C(=O)O/N=C(\N)c1ccncc1 | 0.8 | -0.4 | 5.6 | 2.1 | 15.0* | 3.4 | 13.0* | 0.5
